Active and inactive are the calls of the source. The calls were made as follows: active = hit-call score of the fitted dose curve at least 0.9, where 1 is the maximum; inactive = score below 0.9.
Experiments:
Details in all cases: mRNA level, 48 h; actives raise or lower the signal
[1] = read-out: Intercellular Adhesion Molecule 1 (ICAM1), ICAM1 (gene 3383); assay: LTEA_HepaRG_ICAM1: Life Technologies and Expression Analysis (LTEA) Assay for Intercellular Adhesion Molecule 1 (ICAM1) using HepaRG (AID 2283507)
Outline: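 Differentiated human HepaRG cells in serum-free induction medium exposed 48 h in duplicate to 8 half-log concentrations (top 100 uM, 0.5% DMSO). ICAM1 mRNA quantified by TaqMan qRT-PCR, normalized to ACTB, GAPDH and POLR2A; bidirectional fitting versus DMSO.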

[2] = read-out: Insulin-like growth factor-binding protein 1 (IGFBP1), IGFBP1 (gene 3484); assay: LTEA_HepaRG_IGFBP1: Life Technologies and Expression Analysis (LTEA) Assay for Insulin-like growth factor-binding protein 1 (IGFBP1) using HepaRG (AID 2283508)
Outline: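 HepaRG cells, plated 48 h then switched to serum-free induction medium, exposed in duplicate for 48 h to 8-point half-log series from 100 uM in 0.5% DMSO. mRNA measured by qRT-PCR, normalized to ACTB/GAPDH/POLR2A; bidirectional fit versus DMSO.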

[3] = read-out: Interleukin 6 (IL6), IL6 (gene 3569); assay: LTEA_HepaRG_IL6: Life Technologies and Expression Analysis (LTEA) Assay for Interleukin 6 (IL6) using HepaRG (AID 2283509)
Outline: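 Transcript levels, normalized to three housekeeping genes, were quantified by qRT-PCR after 48 h chemical treatment of HepaRG cells. Eight-point half-log series from 100 uM in 0.5% DMSO, duplicates. Fitted both directions against DMSO baseline.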

[4] = read-out: Interleukin 6 Receptor (IL6R), IL6R (gene 3570); assay: LTEA_HepaRG_IL6R: Life Technologies and Expression Analysis (LTEA) Assay for Interleukin 6 Receptor (IL6R) using HepaRG (AID 2283510);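 as to AC50: TaqMan qRT-PCR signal normalized to ACTB GAPDH and POLR2A housekeeping genes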
Outline: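 HepaRG, 48 h exposure, 8-pt half-log series, top 100 uM, 0.5% DMSO vehicle, duplicates. Read-out: TaqMan qRT-PCR of IL6R transcript, housekeeping-gene normalized. Gain or loss fitted relative to DMSO baseline.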

[5] = read-out: Potassium channel subfamily K member 1 (KCNK1), KCNK1 (gene 3775); assay: LTEA_HepaRG_KCNK1: Life Technologies and Expression Analysis (LTEA) Assay for Potassium channel subfamily K member 1 (KCNK1) using HepaRG (AID 2283511)
Outline: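 KCNK1 transcript measured by TaqMan qRT-PCR against three housekeeping genes, after HepaRG cells were treated 48 h with eight half-log concentrations (top 100 uM, 0.5% DMSO). Curves fitted bidirectionally relative to vehicle.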

[6] = read-out: Keratin 19 (KRT19), KRT19 (gene 3880); assay: LTEA_HepaRG_KRT19: Life Technologies and Expression Analysis (LTEA) Assay for Keratin 19 (KRT19) using HepaRG (AID 2283512)
Outline: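 Differentiated HepaRG cells in serum-free induction medium, exposed 48 h in duplicate to 8 half-log concentrations up to 100 uM in 0.5% DMSO. KRT19 mRNA by qRT-PCR, normalized to ACTB, GAPDH, POLR2A; bidirectional fit vs DMSO.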

[7] = read-out: JUN Transcription Factor, JUN (gene 3725); assay: LTEA_HepaRG_JUN: Life Technologies and Expression Analysis (LTEA) Assay for JUN Transcription Factor using HepaRG (AID 2283513)
Outline: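 HepaRG, 48 h exposure, 8-pt half-log series top 100 uM, 0.5% DMSO, duplicate. JUN mRNA by qRT-PCR (Fluidigm), housekeeping-normalized (ACTB/GAPDH/POLR2A); bidirectional curve fit vs DMSO baseline.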

[8] = read-out: Lipase C (LIPC), LIPC (gene 3990); assay: LTEA_HepaRG_LIPC: Life Technologies and Expression Analysis (LTEA) Assay for Lipase C (LIPC) using HepaRG (AID 2283514)
Outline: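 LIPC expression was quantified by qRT-PCR against three housekeeping genes (ACTB, GAPDH, POLR2A). Differentiated human HepaRG cells received eight half-log doses (top 100 uM, 0.5% DMSO) in duplicate for 48 h; fitting bidirectional relative to DMSO.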

[9] = read-out: Lipoprotein lipase (LPL), LPL (gene 4023); assay: LTEA_HepaRG_LPL: Life Technologies and Expression Analysis (LTEA) Assay for Lipoprotein lipase (LPL) using HepaRG (AID 2283515)
Outline: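 LPL transcript levels quantified by TaqMan qRT-PCR against three housekeeping genes after 48 h chemical treatment of HepaRG cells. Eight-point half-log series from 100 uM in 0.5% DMSO, tested in duplicate; bidirectional fitting versus vehicle.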

[10] = read-out: MicroRNA 122 (MIR122), gene 406906; assay: LTEA_HepaRG_MIR122: Life Technologies and Expression Analysis (LTEA) Assay for MicroRNA 122 (MIR122) using HepaRG (AID 2283516); also: the transcript read is the microRNA miR-122
Outline: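 qRT-PCR read-out (TaqMan, Fluidigm array), normalized to three housekeeping genes; HepaRG cells dosed 48 h at 8 concentrations up to 100 uM in 0.5% DMSO, duplicate; gain or loss fitted against DMSO baseline.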

[11] = read-out: matrix metalloproteinase-10 (MMP10), MMP10 (gene 4319); assay: LTEA_HepaRG_MMP10: Life Technologies and Expression Analysis (LTEA) Assay for matrix metalloproteinase-10 (MMP10) using HepaRG (AID 2283517)
Outline: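 Expression measured by TaqMan qRT-PCR with ACTB/GAPDH/POLR2A normalisation after 48 h chemical exposure of HepaRG cells. Eight half-log concentrations, top 100 uM, 0.5% DMSO vehicle, duplicates; gain or loss fitted against vehicle.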

MYC, MYC (gene 4609) = assay: LTEA_HepaRG_MYC: Life Technologies and Expression Analysis (LTEA) Assay for MYC using HepaRG (AID 2283518)
Outline: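 Differentiated HepaRG cells exposed 48 h in serum-free induction medium to 8 concentrations (top 100 uM, half-log steps; 0.5% DMSO), duplicate. MYC mRNA measured by Fluidigm qRT-PCR, normalized to ACTB, GAPDH, POLR2A; bidirectional fit versus DMSO.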

[12] = read-out: Paternally Expressed 10 (PEG10), PEG10 (gene 23089); assay: LTEA_HepaRG_PEG10: Life Technologies and Expression Analysis (LTEA) Assay for Paternally Expressed 10 (PEG10) using HepaRG (AID 2283520);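 as to AC50: PEG10 transcript by qRT-PCR normalised to ACTB GAPDH and POLR2A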
Outline: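 qRT-PCR read-out: PEG10 mRNA normalised to three housekeeping genes, fitted bidirectionally against 0.5% DMSO vehicle. HepaRG cells received test chemicals for 48 h in serum-free induction medium, 8 points, top 100 uM, half-log steps.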

[13] = read-out: Nuclear factor NF-kappa-B p105 subunit (Homo sapiens) (UniProt P19838); assay: LTEA_HepaRG_NFKB1: Life Technologies and Expression Analysis (LTEA) Assay for Nuclear Factor Kappa B Subunit 1 (NFKB1) using HepaRG (AID 2283521);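 also: TaqMan qRT-PCR transcript normalised to ACTB GAPDH and POLR2A housekeeping genes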
Outline: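 Human HepaRG cells receive eight half-log concentrations, highest 100 uM, for 48 h. NFKB1 expression is then quantified by qRT-PCR and analysed for up- or down-regulation relative to 0.5% DMSO vehicle.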

[14] = read-out: Protein phosphatase 2A (PPP2R4), PTPA (gene 5524); assay: LTEA_HepaRG_PPP2R4: Life Technologies and Expression Analysis (LTEA) Assay for Protein phosphatase 2A (PPP2R4) using HepaRG (AID 2283522)
Outline: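 HepaRG, 48 h exposure, 8-pt half-log series from 100 uM, 0.5% DMSO vehicle, duplicates. Readout: PPP2R4 mRNA, Fluidigm qRT-PCR, housekeeping-normalized. Bidirectional curve fit vs DMSO baseline.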

[15] = read-out: Phosphatase and tensin (PTEN), PTEN (gene 5728); assay: LTEA_HepaRG_PTEN: Life Technologies and Expression Analysis (LTEA) Assay for Phosphatase and tensin (PTEN) using HepaRG (AID 2283523)
Outline: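 Read-out: TaqMan qRT-PCR of PTEN transcript, normalized to three housekeeping genes, fitted in both directions against 0.5% DMSO. Differentiated human HepaRG cultures received chemicals for 48 h, eight-point half-log series topping at 100 uM.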

[16] = read-out: solute carrier (SLC22A1), SLC22A1 (gene 6580); assay: LTEA_HepaRG_SLC22A1: Life Technologies and Expression Analysis (LTEA) Assay for solute carrier (SLC22A1) using HepaRG (AID 2283524)
Outline: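 Transcript level of SLC22A1 quantified by qRT-PCR (normalized to three housekeeping genes) after 48 h chemical exposure of HepaRG cells, eight concentrations up to 100 µM, half-log steps, 0.5% DMSO vehicle. Gain or loss relative to DMSO fitted bidirectionally.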

[17] = read-out: Pyruvate Dehydrogenase Kinase 4 (PDK4), PDK4 (gene 5166); assay: LTEA_HepaRG_PDK4: Life Technologies and Expression Analysis (LTEA) Assay for Pyruvate Dehydrogenase Kinase 4 (PDK4) using HepaRG (AID 2283525)
Outline: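 Readout is qRT-PCR of PDK4 transcript, normalized to three housekeeping genes, with bidirectional fitting against 0.5% DMSO vehicle. Differentiated HepaRG cells were treated 48 h in serum-free induction medium, duplicate wells, eight-point half-log series topping at 100 uM.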

[18] = read-out: NAD(P)H dehydrogenase [quinone] 1 (NQO1), NQO1 (gene 1728); assay: LTEA_HepaRG_NQO1: Life Technologies and Expression Analysis (LTEA) Assay for NAD(P)H dehydrogenase [quinone] 1 (NQO1) using HepaRG (AID 2283526)
Outline: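 qRT-PCR read-out (Fluidigm TaqMan), normalized to three housekeeping genes, after 48 h chemical exposure of HepaRG cells. Concentrations: eight points, top 100 uM, half-log steps, 0.5% DMSO vehicle. Gain or loss of signal fitted relative to DMSO.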

Measured: AC50

Chain of Nuclear factor NF-kappa-B p105 subunit (Homo sapiens) (P19838 whole entry, looked up): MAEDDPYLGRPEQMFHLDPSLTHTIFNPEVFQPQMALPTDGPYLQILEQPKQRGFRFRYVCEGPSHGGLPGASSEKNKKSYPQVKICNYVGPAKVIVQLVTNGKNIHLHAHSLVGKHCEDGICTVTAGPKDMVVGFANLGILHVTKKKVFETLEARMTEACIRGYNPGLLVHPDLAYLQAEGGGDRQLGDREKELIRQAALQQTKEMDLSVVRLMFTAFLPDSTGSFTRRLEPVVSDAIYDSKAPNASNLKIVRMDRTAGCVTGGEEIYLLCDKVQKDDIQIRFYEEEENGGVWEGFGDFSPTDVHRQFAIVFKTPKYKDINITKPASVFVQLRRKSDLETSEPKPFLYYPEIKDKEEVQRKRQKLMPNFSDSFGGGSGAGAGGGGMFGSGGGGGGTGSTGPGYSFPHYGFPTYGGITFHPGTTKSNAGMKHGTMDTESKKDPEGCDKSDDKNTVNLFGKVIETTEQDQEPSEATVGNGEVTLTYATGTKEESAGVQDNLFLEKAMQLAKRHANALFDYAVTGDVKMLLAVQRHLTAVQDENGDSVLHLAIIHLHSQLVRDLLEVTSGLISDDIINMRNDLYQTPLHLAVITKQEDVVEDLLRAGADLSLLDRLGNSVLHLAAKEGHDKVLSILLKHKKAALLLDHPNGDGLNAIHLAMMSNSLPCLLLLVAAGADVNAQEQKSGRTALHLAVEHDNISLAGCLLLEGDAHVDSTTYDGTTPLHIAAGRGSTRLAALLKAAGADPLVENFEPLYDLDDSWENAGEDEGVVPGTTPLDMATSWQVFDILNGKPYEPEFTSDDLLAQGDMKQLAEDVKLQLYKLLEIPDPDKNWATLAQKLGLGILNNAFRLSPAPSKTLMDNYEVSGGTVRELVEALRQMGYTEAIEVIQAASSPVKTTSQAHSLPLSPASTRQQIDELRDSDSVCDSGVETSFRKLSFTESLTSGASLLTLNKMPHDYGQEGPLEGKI

CCCOc1nn(C(=O)NS(=O)(=O)c2ccccc2C(=O)OC)c(=O)n1C
inactive: all assays above

COc1cc(OC)nc(Sc2cccc(Cl)c2C(=O)O)n1
inactive: all assays above

O=[N+]([O-])c1cc(C(F)(F)F)c(Cl)c([N+](=O)[O-])c1Nc1ncc(C(F)(F)F)cc1Cl
active: [2] 42.6 µM | [3] 73.9 µM | [4] 50 µM | [6] 26.2 µM | [8] 24.4 µM | [9] 74.1 µM | [10] 15.8 µM | [11] 24.8 µM | [12] 49.2 µM | [14] 65.2 µM | [15] 59.8 µM | [16] 17.8 µM | [17] 34 µM
inactive: [1] | [5] | [7] | MYC, MYC (gene 4609) | [13] | [18]

CN(C)[C@@H]1C(=O)C(C(N)=O)=C(O)[C@@]2(O)C(=O)C3=C(O)c4c(O)cccc4[C@@](C)(O)[C@H]3[C@H](O)[C@@H]12
not listed: [13]
inactive: all other assays above

CCCCSP(=O)(SCCCC)SCCCC
active: [2] 64.2 µM | [6] 1.7 µM | [8] 83.6 µM | [9] 68.5 µM | [16] 78.9 µM | [17] 77.5 µM
not listed: [13] | [18]
inactive: all other assays above

CCOP(=S)(OCC)Oc1cc(C)nc(C(C)C)n1
active: [2] 19 µM | [12] 50 µM
inactive: all other assays above

CCCSP(=O)(OCC)SCCC
active: [16] 10.2 µM
not listed: [13] | [18]
inactive: all other assays above

CC[C@H](C)[C@H]1O[C@]2(C=C[C@@H]1C)C[C@@H]1C[C@@H](C/C=C(\C)[C@@H](O[C@H]3C[C@H](OC)[C@@H](O[C@H]4C[C@H](OC)[C@@H](NC)[C@H](C)O4)[C@H](C)O3)[C@@H](C)/C=C/C=C3\CO[C@@H]4[C@H](O)C(C)=C[C@@H](C(=O)O1)[C@]34O)O2
inactive: [6] | [8]
active: [1] 28.9 µM | [2] 14.6 µM | [3] 21.3 µM | [4] 22.6 µM | [5] 22.5 µM | [7] 26.5 µM | [9] 12.1 µM | [10] 55.6 µM | [11] 29.4 µM | MYC, MYC (gene 4609) 32 µM | [12] 13.3 µM | [14] 33.3 µM | [15] 23.5 µM | [16] 23.8 µM | [17] 91.9 µM

CCOP(=S)(OCC)OC(Cl)C(Cl)(Cl)Cl (stereo not drawn)
inactive: all assays above

CCC(=O)Nc1ccc(Cl)c(Cl)c1
active: [2] 50 µM | [6] 41.4 µM | MYC, MYC (gene 4609) 50 µM | [12] 65 µM | [16] 50 µM
not listed: [13] | [18]
inactive: all other assays above

CNC(=O)Oc1cccc2c1OC(C)(C)O2
not listed: [13] | [18]
inactive: all other assays above
